Screening results: PubChem BioAssay, NMMLSC
Sampled rows, rich in hits. Any-hit rate of the full collection: about 1.8%.
RPL19A-GFP yeast: alters RPL19A-GFP fluorescence in TOR pathway yeast screen; S. cerevisiae RPL19A-GFP strain, flow cytometry, 3 h; active compounds read low; percent response vs DMSO, % at 10 µM; hit rate 0.3% among 330,000; AID 2025;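 active means percent response vs DMSO below 50%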;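 further: median channel GFP fluorescence of the barcoded RPL19A-GFP strain; ratio of sample median GFP to plate DMSO average so 100% = DMSO; lower means less RPL19A-GFP as with rapamycin TOR inhibition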
MEP2 TOR yeast: modulators of TOR pathway MEP2-GFP in S. cerevisiae. S. cerevisiae MEP2-GFP strain, flow cytometry GFP, 3 h; 100% = DMSO control level. GFP response vs DMSO, % at 10 µM. hit rate 0.51% among 330,000. AID 2016;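 active means GFP response versus DMSO above a set limit, roughly screen mean plus 3 SD, cut at about 180% in these data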;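 further: median GFP fluorescence of the barcode-gated MEP2-GFP cells per well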
Myeloid diff 2: promotes myeloid progenitor differentiation. ER-HoxA9 myeloid progenitors, lysozyme-GFP differentiation, flow cytometry. calls only at 10 µM. hit rate 1% among 360,000. AID 624256;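 active means normalized GFP-positive differentiation at or above the plate's own cutoff, the solvent-only control mean plus 3 SD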;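 further: cells exposed to compound for four days before flow analysis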
CIT2-GFP yeast: alters CIT2-GFP fluorescence in TOR pathway yeast screen; S. cerevisiae CIT2-GFP strain, flow cytometry, 3 h; 100 means same as DMSO wells; hit rate 0.065% among 320,000; GFP response vs DMSO, % at 10 µM; AID 2029;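 active means GFP response relative to DMSO above a set limit, near the screen mean plus 3 SD, cut at about 150% in these data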;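 further: ratio of well median GFP fluorescence to mean of DMSO wells on the plate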
AGP1 TOR yeast: modulators of TOR pathway AGP1-GFP in S. cerevisiae | AID 2066 | GFP response vs DMSO, % at 10 µM | hit rate 0.02% among 320,000 | S. cerevisiae AGP1-GFP multiplex flow cytometry, 3 h; GFP as percent of DMSO wells;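 active means GFP response relative to DMSO above a set limit, near screen average plus 3 SD, cut at about 150% in these data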;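 further: median GFP channel fluorescence of the gated AGP1 strain per well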
LAP4-GFP MLPCN: modulators of TOR pathway LAP4-GFP in S. cerevisiae; GFP response vs DMSO, % at 10 µM; S. cerevisiae LAP4-GFP multiplex, flow cytometry GFP, 3 h; median GFP as percent of DMSO wells; AID 2023; hit rate 0.34% among 320,000;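 active means GFP response vs DMSO above a set limit, about the screen mean plus 3 SD, cut at about 150% in these data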
LAP4-GFP pick2: second confirmation of modulators of TOR reporter LAP4-GFP in yeast | AID 2621 | S. cerevisiae LAP4-GFP strain, flow cytometry GFP, 3 h | GFP response vs DMSO, % at 10 µM | hit rate 20% among 590 | shares compounds with LAP4-GFP MLPCN;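 active means GFP signal as percent of the solvent control above about 150%, meaning raised reporter expression, limit read from the data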;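 further: ratio of well median GFP fluorescence to plate DMSO mean so 100% = DMSO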
MEP2 cherry2: reconfirmed MEP2-GFP TOR pathway modulator in yeast; S. cerevisiae MEP2-GFP strain, flow cytometry GFP, 3 h; shares compounds with LAP4-GFP MLPCN; GFP response vs DMSO, % at 10 µM; hit rate 10% among 590; AID 2622;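 active means GFP signal above 150% of the solvent control wells, that is a rise of more than half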;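 further: median channel GFP fluorescence of all gated yeast cells per well; ratio of median GFP to plate DMSO average so 100% = DMSO level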
RPL19A-GFP pick2: reconfirmed modulator of RPL19A-GFP TOR reporter in yeast | S. cerevisiae RPL19A-GFP strain, flow cytometry GFP, 3 h; active compounds read low; 100% means same as DMSO wells | GFP response vs DMSO, % at 10 µM | shares compounds with LAP4-GFP MLPCN | hit rate 3% among 590;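 active means under 65% GFP response relative to DMSO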;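 further: median GFP channel fluorescence per well over the all cells gate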
CIT2-GFP pick2: yeast CIT2-GFP TOR reporter modulation, second cherry pick | shares compounds with LAP4-GFP MLPCN | S. cerevisiae CIT2-GFP strain, flow cytometry GFP, 3 h; DMSO control wells read 100% | GFP response vs DMSO, % at 10 µM | hit rate 8% among 590 | AID 2624;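 active means GFP response vs DMSO above about 150%, limit read from the data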;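 further: median green fluorescence per well over all gated yeast cells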
AGP1-GFP pick2: yeast AGP1-GFP TOR reporter modulation, second cherry pick | shares compounds with LAP4-GFP MLPCN | S. cerevisiae AGP1-GFP strain, flow cytometry GFP, 3 h | percent response vs DMSO, % at 10 µM | 590 tested, under 10 active;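 active means over 150 percent of DMSO response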;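 further: median GFP channel fluorescence over all cells without mother daughter split; sample median GFP divided by mean DMSO control so 100% equals DMSO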
Yeast autofluor: compound is autofluorescent in yeast s288c cells; 610 tested, under 10 active; shares compounds with LAP4-GFP MLPCN; AID 2757; S. cerevisiae s288c, 520 nm autofluorescence, flow cytometry, 3 h; active compounds read high; zero means same as solvent-only cells; fluorescence change (kMESF span) at 33 µM;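 active means fluorescence span over the dose series, or activity score, above about 33, limit read from the data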
The depositor's hits bear a star; i = inactive; ? = inconclusive; . = not tested or not shown.

SMILES	RPL19A-GFP yeast	MEP2 TOR yeast	Myeloid diff 2	CIT2-GFP yeast	AGP1 TOR yeast	LAP4-GFP MLPCN	LAP4-GFP pick2	MEP2 cherry2	RPL19A-GFP pick2	CIT2-GFP pick2	AGP1-GFP pick2	Yeast autofluor
Cc1cc(C(=O)Nc2ccc3c(c2)OCO3)no1	97	103	i	157*	111	98	104	110	101	101	101	.
COc1ccc(C2C(C(=O)c3ccco3)=C(O)C(=O)N2CCOCCO)cc1OC (stereo unspecified)	97	106	i	104	98	101	.	.	.	.	.	.
COc1ccccc1-c1nc2s/c(=C\c3cccs3)c(=O)n2n1	94	102	i	79	80	180*	126	108	104	110	95	0.4
Cc1cc([N+](=O)[O-])ccc1NC(=O)Nc1ccc(F)cc1F	59	109	i	71	52	171*	101	102	96	100	97	.
CCOC(=O)c1cc2c(ccn2C)n1CC(=O)N(Cc1ccccc1)c1ccc(F)cc1	98	103	i	107	88	89	.	.	.	.	.	.
COC(=O)C(C(=O)OC)C(C[N+](=O)[O-])c1ccc(OC)cc1 (stereo unspecified)	97	97	i	93	.	96	.	.	.	.	.	.
COc1ccccc1N=Cc1nc(-c2ccccc2)oc1OC(C)=O	94	95	i	78	91	108	.	.	.	.	.	-0.7
CCOC(=O)Cn1cc(/C=C/[N+](=O)[O-])c2ccccc21	92	94	i	76	93	154*	.	.	.	.	.	0.31
CCN(CC(=O)Nc1sc2c(c1C#N)CCC(C)C2)CC(=O)NC1CCS(=O)(=O)C1 (stereo unspecified)	97	97	i	101	104	98	.	.	.	.	.	.
CN1CCC(OC(=O)c2ccco2)CC1	102	97	i	104	105	104	.	.	.	.	.	.
CN(c1ccccc1)c1ccc(/C=C/[N+](=O)[O-])cc1	87	95	?	92	87	154*	128	100	97	115	95	.
Cc1ccc(C(=O)/C=C/C(=O)c2ccc(C)cc2)cc1	97	93	i	93	84	168*	.	.	.	.	.	0.61
CCOC(=O)c1nn(-c2ccc(OCC)cc2)c2nc(-c3ccco3)c(C#N)c(=O)n12	64	130	i	100	82	96	97	105	100	103	103	.
O=C(Nc1ccc(C(=O)N2CCCCC2)cc1)C1CCCC1	.	.	i	.	.	.	.	.	.	.	.	.
CCS(=O)(=O)N1CCC(C(=O)Nc2ccc3c(c2)CCC3)CC1	95	101	i	154*	116	91	98	102	100	97	100	.
COc1c(C(=O)NCCSC(C)(C)C)ccc2ccccc12	93	100	i	89	92	103	.	.	.	.	.	.
Cc1ccc(S(=O)(=O)/N=C(/c2ccccc2)N(C)C)c(C)c1	94	97	i	94	92	97	.	.	.	.	.	.
CC(C)C[C@]1(c2ccccc2)ON(c2ccccc2C(F)(F)F)C1=O	100	89	i	97	74	88	104	100	105	112	99	-0.1
